The panel holds about 83,000 compounds, 20% with a hit somewhere; the sample as a whole holds those more often.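 How to read the values: 0–100, growth inhibition (40 = 60% inhibited); 0, no net growth; -100 to 0, cell death (-40 = 40% of starting cells died; -100 = all dead).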 Active and inactive are the calls of the source. How the source made its calls: active means growth percent below 10; inactive means the rest.
What was measured:
Assay in all cases: NCI-60 one-dose screen, 48 h (100 = growth as untreated, 0 = no growth, -100 = all killed)
Conditions in all cases: 10 µM
HCT-15 colon = system: HCT-15 colon
HT29 colon = system: HT29 colon
SNB-75 CNS = system: SNB-75 CNS
SNB-19 CNS = system: SNB-19 CNS
U251 CNS = system: U251 CNS
PC-3 prostate = system: PC-3 prostate
SK-MEL-5 melanoma = system: SK-MEL-5 melanoma
UACC-62 melanoma = system: UACC-62 melanoma
LOX IMVI melanoma = system: LOX IMVI melanoma
SK-MEL-28 melanoma = system: SK-MEL-28 melanoma
SK-MEL-2 melanoma = system: SK-MEL-2 melanoma
EKVX NSCLC = system: EKVX NSCLC
SN12C renal = system: SN12C renal
UO-31 renal = system: UO-31 renal
TK-10 renal = system: TK-10 renal
ACHN renal = system: ACHN renal
CAKI-1 renal = system: CAKI-1 renal
A498 renal = system: A498 renal
CCRF-CEM leukemia = system: CCRF-CEM leukemia
MOLT-4 leukemia = system: MOLT-4 leukemia

Measured: growth

Cc1ccc2nc(Cl)c(-c3nc4ccccc4o3)cc2c1
inactive: HCT-15 colon 79.4% | HT29 colon 102% | SNB-75 CNS 90.2% | SNB-19 CNS 93.2% | U251 CNS 102% | PC-3 prostate 79.8% | SK-MEL-5 melanoma 88.7% | UACC-62 melanoma 94.9% | LOX IMVI melanoma 82.8% | SK-MEL-28 melanoma 104% | SK-MEL-2 melanoma 94.2% | EKVX NSCLC 88.1% | SN12C renal 104% | UO-31 renal 62.9% | TK-10 renal 115% | ACHN renal 76% | CAKI-1 renal 105% | A498 renal 75.6% | CCRF-CEM leukemia 98.1% | MOLT-4 leukemia 81.4%

CCOC(=O)c1cocc1C(=O)O
inactive: HCT-15 colon 103% | HT29 colon 110% | SNB-75 CNS 83.3% | SNB-19 CNS 107% | U251 CNS 103% | PC-3 prostate 112% | SK-MEL-5 melanoma 104% | UACC-62 melanoma 116% | LOX IMVI melanoma 103% | SK-MEL-28 melanoma 104% | SK-MEL-2 melanoma 105% | EKVX NSCLC 103% | SN12C renal 105% | UO-31 renal 93.3% | TK-10 renal 118% | ACHN renal 111% | CAKI-1 renal 107% | A498 renal 112% | CCRF-CEM leukemia 74.1% | MOLT-4 leukemia 86.5%

NS(=O)(=O)Oc1ccc2c(ccn2C(=O)C23CC4CC(CC(C4)C2)C3)c1
inactive: HCT-15 colon 110% | HT29 colon 102% | SNB-75 CNS 117% | SNB-19 CNS 98.5% | U251 CNS 99.2% | PC-3 prostate 103% | SK-MEL-5 melanoma 95% | UACC-62 melanoma 98.8% | LOX IMVI melanoma 98.8% | SK-MEL-28 melanoma 101% | SK-MEL-2 melanoma 116% | EKVX NSCLC 109% | SN12C renal 97.8% | UO-31 renal 80.4% | TK-10 renal 106% | ACHN renal 101% | CAKI-1 renal 94.4% | A498 renal 98.1% | CCRF-CEM leukemia 99% | MOLT-4 leukemia 101%

Cc1ccc(-n2nnnc2N)c(C)c1
inactive: HCT-15 colon 106% | HT29 colon 123% | SNB-75 CNS 101% | SNB-19 CNS 113% | U251 CNS 99.5% | PC-3 prostate 105% | SK-MEL-5 melanoma 115% | UACC-62 melanoma 96.4% | LOX IMVI melanoma 93.8% | SK-MEL-28 melanoma 112% | SK-MEL-2 melanoma 114% | EKVX NSCLC 98.5% | SN12C renal 113% | UO-31 renal 94.6% | TK-10 renal 136% | ACHN renal 102% | CAKI-1 renal 94.5% | A498 renal 80% | CCRF-CEM leukemia 112%

Cc1cc(Cl)ccc1Nc1nc(C(F)(F)F)ccc1C(=O)N/N=C/c1cccc(O)c1
inactive: HCT-15 colon 23% | HT29 colon 23.7% | SNB-75 CNS 28.9% | SNB-19 CNS 63.5% | U251 CNS 30.5% | PC-3 prostate 29.7% | UACC-62 melanoma 38.7% | LOX IMVI melanoma 35.9% | SK-MEL-28 melanoma 52.4% | SK-MEL-2 melanoma 16% | EKVX NSCLC 20.8% | SN12C renal 52.3% | TK-10 renal 85.9% | ACHN renal 28.3% | CAKI-1 renal 25.5%
active: SK-MEL-5 melanoma -52.1% | UO-31 renal 6.02% | A498 renal -41.5% | CCRF-CEM leukemia 4.04% | MOLT-4 leukemia 3.63%

O=c1oc2c(cc1-c1ccc(F)cc1)C(O)Oc1ccccc1-2 (stereo not drawn)
inactive: HCT-15 colon 63.4% | HT29 colon 66.8% | SNB-75 CNS 63.4% | SNB-19 CNS 95.9% | U251 CNS 67.4% | PC-3 prostate 92.9% | SK-MEL-5 melanoma 34.8% | UACC-62 melanoma 44.5% | LOX IMVI melanoma 77.8% | SK-MEL-28 melanoma 88.6% | SK-MEL-2 melanoma 76.1% | EKVX NSCLC 51.2% | SN12C renal 95.4% | UO-31 renal 84.1% | TK-10 renal 72.3% | ACHN renal 94.4% | CAKI-1 renal 74% | A498 renal 89.5% | CCRF-CEM leukemia 113% | MOLT-4 leukemia 68.3%

COc1cc(NC(=O)C2=C(N3CCOCC3)/C(=C/c3ccc(Cl)cc3)CC2)cc(OC)c1OC
inactive: HCT-15 colon 73% | HT29 colon 86% | SNB-75 CNS 90.5% | SNB-19 CNS 79.3% | U251 CNS 91.2% | PC-3 prostate 44.8% | SK-MEL-5 melanoma 66.3% | UACC-62 melanoma 73.1% | LOX IMVI melanoma 89.4% | SK-MEL-28 melanoma 112% | SK-MEL-2 melanoma 85.4% | EKVX NSCLC 93.4% | SN12C renal 83.4% | UO-31 renal 72.8% | TK-10 renal 121% | ACHN renal 93.5% | CAKI-1 renal 84.6% | A498 renal 98.3% | CCRF-CEM leukemia 39.8% | MOLT-4 leukemia 49.3%

CNC(=O)c1cn(C2CC2)c2cc(N3CCN(C(=O)c4cc(OC)c(OC)c(OC)c4)CC3)c(F)cc2c1=O
inactive: HCT-15 colon 100% | HT29 colon 99.2% | SNB-75 CNS 96% | SNB-19 CNS 96.4% | U251 CNS 96.3% | PC-3 prostate 89.9% | SK-MEL-5 melanoma 98.3% | UACC-62 melanoma 96.5% | LOX IMVI melanoma 94.7% | SK-MEL-28 melanoma 105% | SK-MEL-2 melanoma 94.8% | EKVX NSCLC 91.2% | SN12C renal 101% | UO-31 renal 79% | TK-10 renal 92.1% | ACHN renal 99.4% | CAKI-1 renal 90.9% | A498 renal 88.4%

COc1ccc(-c2csc(NC(=O)c3ccc(Cc4n[nH]c(=O)c5cccnc45)cc3)n2)cc1
inactive: HCT-15 colon 85.8% | HT29 colon 104% | SNB-75 CNS 82.6% | SNB-19 CNS 89.8% | U251 CNS 99.1% | PC-3 prostate 77.9% | SK-MEL-5 melanoma 85.7% | UACC-62 melanoma 74.5% | LOX IMVI melanoma 90.3% | SK-MEL-28 melanoma 95.2% | SK-MEL-2 melanoma 110% | EKVX NSCLC 66.6% | SN12C renal 89.1% | UO-31 renal 51.9% | TK-10 renal 115% | ACHN renal 88.2% | CAKI-1 renal 84.5% | A498 renal 95.8%

COc1ccc(NC(=O)C2CC3C=CC2C3)c([N+](=O)[O-])c1 (stereo not drawn)
inactive: HCT-15 colon 97.1% | HT29 colon 101% | SNB-75 CNS 91.2% | SNB-19 CNS 91.9% | U251 CNS 98.4% | PC-3 prostate 94.9% | SK-MEL-5 melanoma 96% | UACC-62 melanoma 96.5% | LOX IMVI melanoma 95.3% | SK-MEL-28 melanoma 98.1% | SK-MEL-2 melanoma 104% | EKVX NSCLC 101% | SN12C renal 91.6% | UO-31 renal 92.4% | TK-10 renal 109% | ACHN renal 98.4% | CAKI-1 renal 92.6% | A498 renal 103% | CCRF-CEM leukemia 95.6% | MOLT-4 leukemia 86.8%

COc1ccc(C(=O)CC(CC(=O)c2ccc(OC)cc2)c2c(C)nn(-c3ccccc3)c2Cl)cc1
inactive: HCT-15 colon 100% | HT29 colon 87% | SNB-75 CNS 91.3% | SNB-19 CNS 93.3% | U251 CNS 102% | PC-3 prostate 85.6% | SK-MEL-5 melanoma 90.2% | UACC-62 melanoma 88.3% | LOX IMVI melanoma 83.3% | SK-MEL-28 melanoma 105% | SK-MEL-2 melanoma 94.3% | EKVX NSCLC 102% | SN12C renal 93.3% | UO-31 renal 72.8% | TK-10 renal 103% | ACHN renal 90.8% | CAKI-1 renal 85.1% | A498 renal 80.8%

COc1cc(CNC(=O)C2CSC3(C)c4ccccc4C(=O)N23)cc(OC)c1OC (stereo not drawn)
inactive: HCT-15 colon 106% | HT29 colon 82.6% | SNB-75 CNS 97.5% | SNB-19 CNS 93% | U251 CNS 82.7% | PC-3 prostate 90% | SK-MEL-5 melanoma 102% | UACC-62 melanoma 92.5% | LOX IMVI melanoma 105% | SK-MEL-28 melanoma 103% | SK-MEL-2 melanoma 89.3% | EKVX NSCLC 108% | SN12C renal 91.6% | UO-31 renal 90.3% | TK-10 renal 102% | ACHN renal 97.4% | CAKI-1 renal 89.8% | A498 renal 90.5% | CCRF-CEM leukemia 90.7% | MOLT-4 leukemia 81.2%

O=C1OC(C(Cl)(Cl)Cl)OC1C(Cl)(Cl)Cl (stereo not drawn)
inactive: HCT-15 colon 109% | HT29 colon 105% | SNB-75 CNS 104% | SNB-19 CNS 102% | U251 CNS 104% | PC-3 prostate 86.8% | SK-MEL-5 melanoma 107% | UACC-62 melanoma 95.3% | LOX IMVI melanoma 97% | SK-MEL-28 melanoma 107% | SK-MEL-2 melanoma 102% | EKVX NSCLC 106% | SN12C renal 97.1% | UO-31 renal 89.4% | TK-10 renal 110% | ACHN renal 113% | CAKI-1 renal 113% | A498 renal 109% | CCRF-CEM leukemia 104%
active: MOLT-4 leukemia -10.8%

CCN(CC)c1ccc(/C=C2\SC(=O)C(Nc3nnc(-c4cccnc4SCc4ccccc4)o3)C2=O)cc1 (stereo not drawn)
inactive: HCT-15 colon 15.2% | SNB-75 CNS 44.1% | SNB-19 CNS 63.5% | PC-3 prostate 16.9% | SK-MEL-5 melanoma 27.4% | UACC-62 melanoma 30.2% | LOX IMVI melanoma 42.3% | SK-MEL-28 melanoma 50.8% | SK-MEL-2 melanoma 33.8% | EKVX NSCLC 55.8% | SN12C renal 61.4% | UO-31 renal 53.7% | TK-10 renal 44.3% | ACHN renal 51.2% | CAKI-1 renal 41.2% | CCRF-CEM leukemia 50.6% | MOLT-4 leukemia 61.9%
active: HT29 colon 3.09% | U251 CNS 3.89% | A498 renal 9.41%

O=C(N/N=C/c1cc([N+](=O)[O-])ccc1O)c1cccc2ccccc12
active: UACC-62 melanoma 9.83% | LOX IMVI melanoma 9.69% | CCRF-CEM leukemia -8.77% | MOLT-4 leukemia 9.21%
inactive: HCT-15 colon 22.5% | HT29 colon 65.9% | SNB-75 CNS 55% | SNB-19 CNS 53% | U251 CNS 29.8% | PC-3 prostate 41.4% | SK-MEL-5 melanoma 39.1% | SK-MEL-28 melanoma 50% | SK-MEL-2 melanoma 66.4% | EKVX NSCLC 33.5% | SN12C renal 51.1% | UO-31 renal 19.1% | TK-10 renal 46.3% | ACHN renal 15.7% | CAKI-1 renal 19.9% | A498 renal 62.4%

Nc1ccc(CC[C@H]2CCC/C=C/[C@@H]3C[C@H](O)C[C@H]3[C@H](O)/C=C/C(=O)O2)cc1
inactive: SNB-75 CNS 32.3% | SNB-19 CNS 29.5% | U251 CNS 15.8% | PC-3 prostate 12.9% | UACC-62 melanoma 11.7% | ACHN renal 10%
active: HCT-15 colon 6.58% | HT29 colon -39.8% | SK-MEL-5 melanoma -84.9% | LOX IMVI melanoma -74.4% | SK-MEL-28 melanoma 5.16% | SK-MEL-2 melanoma -25.9% | EKVX NSCLC 8.9% | SN12C renal 7.47% | UO-31 renal 2.24% | TK-10 renal -53.8% | CAKI-1 renal 7.49% | A498 renal -32.4% | CCRF-CEM leukemia -3.7% | MOLT-4 leukemia -18.8%
